Among the test systems are NCI-H23 lung; NCI-H226 lung; NCI-H322M lung; HOP-62 NSCLC; NCI-H460 lung; HOP-92 NSCLC; NCI-H522 lung; A549/ATCC NSCLC; 786-0 renal; COLO 205 colon; DU-145 prostate; K-562 leukemia; MALME-3M melanoma; MDA-MB-231 breast; RXF 393 renal; SF-268 CNS; SF-295 CNS; SF-539 CNS; UACC-257 melanoma; M14 melanoma.
Experiment in all cases: NCI-60 one-dose screen, 48 h (100 = growth as untreated, 0 = no growth, -100 = all killed)
Settings in all cases: 10 µM unless noted

Each structure is given as a SMILES string. About 83,000 compounds went through this panel and 20% of them were active in at least one assay; those are over-represented in the sample as a whole.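 Negative percent growth values reflect cell death: -40 means 40% of the cells present at the start died, and -100 means all died.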 A number with no mark means an inactive call. Activity calls are given as the source filed them. The calls were made as follows: active = growth percent below 10; inactive = the rest.

Consider `C=C1C(=O)O[C@H]2[C@H]1CC/C(COC(=O)CCCCCC(=O)OC/C1=C/CC[C@@]3(C)O[C@H]3[C@H]3OC(=O)C(=C)[C@@H]3CC1)=C\CC[C@@]1(C)O[C@@H]21`, for which the growth with NCI-H23 lung is 9.16% (active); with NCI-H226 lung, 52%; with NCI-H322M lung, 86.3%; in the assay with HOP-62 NSCLC, 85.6%; in the assay on NCI-H460 lung it was 76.4%; in the assay on HOP-92 NSCLC, -1.51% (active). The growth in the assay with NCI-H522 lung is -72.5% (active); in the assay on A549/ATCC NSCLC, 80.6%; in the assay on 786-0 renal, 7.09% (active); with COLO 205 colon, -38.4% (active); with DU-145 prostate it was 22.4%; in the assay on K-562 leukemia it was 6.4% (active). For the same molecule, the growth with MALME-3M melanoma was -11.1% (active); in the assay with MDA-MB-231 breast, -28.2% (active); in the assay on RXF 393 renal, -77.3% (active); in the assay with SF-268 CNS it was 43.6%; with SF-295 CNS it was 84.7%; with SF-539 CNS, 3.99% (active). Besides, the growth with UACC-257 melanoma is 48.2%.

Turning to `COc1ccccc1OCC(=O)N1CCCCCC1`, the growth in the assay on NCI-H23 lung is 92.8%; with NCI-H226 lung, 92.1%; in the assay with NCI-H322M lung, 105%; in the assay on HOP-62 NSCLC it was 104%; in the assay on NCI-H460 lung it was 105%; with HOP-92 NSCLC, 82.8%. Besides, the growth in the assay on NCI-H522 lung is 96%; with A549/ATCC NSCLC, 92.1%; with 786-0 renal it was 117%; with COLO 205 colon, 110%; in the assay with DU-145 prostate it was 107%; in the assay with K-562 leukemia it was 83.3%. Also, the growth with MALME-3M melanoma is 89.2%; in the assay with MDA-MB-231 breast it was 113%; in the assay on RXF 393 renal it was 97%; in the assay on SF-268 CNS, 108%; in the assay on SF-295 CNS, 106%; with SF-539 CNS, 104%. The growth in the assay on UACC-257 melanoma is 93.3%; in the assay on M14 melanoma, 119%.

Take `C=C(C)[C@@H]1CC[C@]2(C(=O)N3CCN(C)CC3)CC[C@]3(C)[C@H](CC[C@@H]4[C@@]5(C)CCC(=O)C(C)(C)[C@@H]5CC[C@]43C)[C@@H]12`: the growth in the assay with NCI-H23 lung is 89.9%; in the assay with NCI-H226 lung, 88.5%; with NCI-H322M lung it was 91.5%; in the assay on HOP-62 NSCLC it was 86.4%; with NCI-H460 lung it was 21%; in the assay on HOP-92 NSCLC, 52.8%. The growth in the assay on NCI-H522 lung was 85.1%; with A549/ATCC NSCLC, 85.1%; in the assay with 786-0 renal it was 71.1%; with COLO 205 colon it was 72.4%; in the assay on DU-145 prostate, 82.8%; in the assay on K-562 leukemia it was 60.5%. In addition, the growth in the assay with MALME-3M melanoma is 89%; in the assay with MDA-MB-231 breast, 79.4%; in the assay with RXF 393 renal it was 80.5%; with SF-268 CNS, 77.2%; in the assay on SF-295 CNS, 103%; in the assay on SF-539 CNS it was 73.9%. Further, the values for the growth in the assay with UACC-257 melanoma and in the assay on M14 melanoma were 101% and 94.7%, respectively.

As to `COc1ccc2c(/C=C3/C(=O)NC(=S)NC3C)cc(=O)oc2c1` (centres undefined), the growth was 98.9% in the assay with NCI-H23 lung; 96.7% in the assay on NCI-H226 lung; 93.1% with NCI-H322M lung; 92.8% in the assay on HOP-62 NSCLC; 105% with NCI-H460 lung; 93% in the assay with HOP-92 NSCLC. In addition, the growth with NCI-H522 lung is 82.3%; with A549/ATCC NSCLC it was 88.9%; with 786-0 renal it was 95.8%; in the assay on COLO 205 colon, 101%; with DU-145 prostate, 108%; in the assay with K-562 leukemia it was 98.1%. The growth in the assay on MALME-3M melanoma is 99.4%; with MDA-MB-231 breast it was 103%; with RXF 393 renal, 98.4%; with SF-268 CNS it was 89.4%; in the assay with SF-295 CNS it was 97.9%; in the assay with SF-539 CNS, 101%. The growth in the assay on UACC-257 melanoma was 83.5%; in the assay on M14 melanoma, 109%.

As to `CC(=O)c1c(-c2ccc(OC(F)(F)F)cc2)nc2ccccn12`, the growth is 95.4% in the assay with NCI-H23 lung; 91% in the assay with NCI-H226 lung; 90.4% in the assay with NCI-H322M lung; 88.9% in the assay on HOP-62 NSCLC; 103% in the assay with NCI-H460 lung; 91% in the assay on HOP-92 NSCLC. Moreover, the growth with NCI-H522 lung is 51.5%; in the assay with A549/ATCC NSCLC it was 62.8%; with 786-0 renal it was 99%; in the assay with COLO 205 colon it was 95.8%; in the assay with DU-145 prostate, 101%; with K-562 leukemia it was 113%. The growth with MALME-3M melanoma is 88.9%; in the assay on MDA-MB-231 breast, 94%; in the assay on RXF 393 renal, 108%; in the assay on SF-268 CNS it was 94.3%; in the assay on SF-295 CNS, 90.2%; with SF-539 CNS, 92.3%. In addition, the figures for the growth in the assay with UACC-257 melanoma and with M14 melanoma were 81.8% and 89.8%, respectively.

Regarding `CSc1nc(O)c(-c2ccccc2)c(=O)[nH]1`, the growth is 103% in the assay with NCI-H23 lung; 99.1% in the assay with NCI-H226 lung; 101% in the assay on NCI-H322M lung; 105% with HOP-62 NSCLC; 104% in the assay with NCI-H460 lung; 101% with HOP-92 NSCLC. Further, the growth was 94.2% in the assay with NCI-H522 lung; 100% in the assay on A549/ATCC NSCLC; 101% in the assay on 786-0 renal; 103% with COLO 205 colon; 107% in the assay on DU-145 prostate; 98% in the assay on K-562 leukemia. The growth in the assay on MALME-3M melanoma was 101%; in the assay on MDA-MB-231 breast it was 98.5%; with RXF 393 renal, 116%; in the assay on SF-268 CNS, 103%; in the assay with SF-295 CNS, 101%; with SF-539 CNS it was 100%. In addition, the growth in the assay with UACC-257 melanoma and in the assay on M14 melanoma was 101% throughout.

For `Cc1ccc(S(=O)(=O)Nc2ccc(Cl)cc2)cc1`, the growth with NCI-H23 lung is 91.6%; in the assay with NCI-H226 lung, 96.6%; in the assay on NCI-H322M lung, 94%; with HOP-62 NSCLC, 98.4%; in the assay with NCI-H460 lung it was 105%; in the assay with HOP-92 NSCLC, 86.9%. The growth with NCI-H522 lung was 104%; in the assay with A549/ATCC NSCLC, 94%; in the assay with 786-0 renal it was 100%; in the assay with COLO 205 colon, 111%; with DU-145 prostate it was 118%; in the assay with K-562 leukemia, 97.6%. Besides, the growth in the assay on MALME-3M melanoma is 100%; with MDA-MB-231 breast, 86.6%; with RXF 393 renal, 103%; in the assay on SF-268 CNS it was 107%; with SF-295 CNS, 91.2%; in the assay on SF-539 CNS, 104%. Moreover, the growth in the assay on UACC-257 melanoma was 105%; with M14 melanoma, 103%.

As to `CC(C)Cc1ccc(C(C)C(=O)NCc2c[nH]c3ccc(Cl)cc23)cc1` (centres undefined), the growth with NCI-H23 lung is 98%; in the assay on NCI-H226 lung, 92.3%; in the assay with NCI-H322M lung it was 99.7%; in the assay with HOP-62 NSCLC, 99.7%; in the assay on NCI-H460 lung it was 99.7%; in the assay on HOP-92 NSCLC, 79.8%. For the same molecule, the growth is 87.2% in the assay on NCI-H522 lung; 89% in the assay with A549/ATCC NSCLC; 95.8% with 786-0 renal; 107% in the assay on COLO 205 colon; 103% in the assay on DU-145 prostate; 71.3% with K-562 leukemia. The growth was 98.8% with MALME-3M melanoma; 82.2% in the assay on MDA-MB-231 breast; 87.8% in the assay on RXF 393 renal; 89.3% with SF-268 CNS; 88.3% in the assay on SF-295 CNS; 100% with SF-539 CNS. The results for the growth in the assay on UACC-257 melanoma and in the assay on M14 melanoma were 99.4% and 92.4%, respectively.

The record behind these values is PubChem BioAssay (NCI).
